Common to all, as to test: NCI-60 one-dose screen, 48 h (100 = growth as untreated, 0 = no growth, -100 = all killed)
One assay concerns K-562 leukemia. The note with it: 10 µM unless noted.
The next assay has as its system MALME-3M melanoma. Conditions: 10 µM unless noted.
In a further assay the test system is RXF 393 renal. Conditions: 10 µM unless noted.
A further assay deals with SF-295 CNS. The note with it: 10 µM unless noted.
Another assay relates to UACC-257 melanoma. The note with it: 10 µM unless noted.
For another assay, the system named is HCT-15 colon. The note with it: 10 µM.
The test system of another assay is UACC-62 melanoma. The note with it: 10 µM unless noted.
Another assay deals with LOX IMVI melanoma. Conditions: 10 µM unless noted.
Another assay concerns SK-MEL-2 melanoma. The note with it: 10 µM unless noted.
For the next assay, the system named is TK-10 renal. The note with it: 10 µM unless noted.
The next assay relates to ACHN renal. Conditions: 10 µM unless noted.
The test system of a further assay is A498 renal. Conditions: 10 µM unless noted.
The subject of another assay is HL-60(TB) leukemia. Conditions: 10 µM unless noted.
A further assay deals with MOLT-4 leukemia. The note with it: 10 µM.
For another assay, the system named is OVCAR-8 ovarian. The note with it: 10 µM unless noted.
Another assay concerns OVCAR-4 ovarian. The note with it: 10 µM unless noted.
In another assay the test system is NCI/ADR-RES ovarian. The note with it: 10 µM unless noted.
A further assay relates to T-47D breast. Conditions: 10 µM unless noted.
The next assay relates to BT-549 breast. Conditions: 10 µM.
The subject of another assay is HCC-2998 colon. The note with it: 10 µM unless noted.

SMILES strings stand for the structures. About 83,000 compounds went through this panel and 20% of them were active in at least one assay; those are over-represented in the sample as a whole.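 Method: cells in 96-well plates; compound added at one concentration; 48 h incubation; percent growth measured; values under 10 scored active.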 Unmarked numbers belong to inactive results. The source made the active and inactive calls.

For `CC(C)N=C(NC(C)C)N1CC1`, the growth is 124% in the assay on K-562 leukemia; 124% in the assay with MALME-3M melanoma; 122% in the assay with RXF 393 renal; 102% in the assay with SF-295 CNS; 105% with UACC-257 melanoma; 110% with HCT-15 colon. The growth in the assay with UACC-62 melanoma is 105%; in the assay with LOX IMVI melanoma it was 116%; with SK-MEL-2 melanoma, 112%; in the assay with TK-10 renal, 122%; in the assay on ACHN renal, 109%; in the assay with A498 renal it was 116%. Besides, the growth in the assay on HL-60(TB) leukemia was 104%; with MOLT-4 leukemia, 105%; with OVCAR-8 ovarian, 108%; in the assay with OVCAR-4 ovarian it was 104%; in the assay on NCI/ADR-RES ovarian, 113%; with T-47D breast, 111%. For the same compound, the figures for the growth with BT-549 breast and in the assay on HCC-2998 colon were 114% and 103%, respectively.

On to `CC[C@@H](C)/C=C(C)/C=C/C(=O)c1c(O)c(-c2ccc(O)cc2)cn(O)c1=O`, for which the growth in the assay with K-562 leukemia is 12.1%; in the assay on MALME-3M melanoma, -7% (active); with RXF 393 renal, 19.8%; in the assay with SF-295 CNS, -28.7% (active); with UACC-257 melanoma it was -29.8% (active); in the assay with HCT-15 colon it was 30.7%. Moreover, the growth is -31.6% (active) in the assay with UACC-62 melanoma; 3.82% (active) with LOX IMVI melanoma; 59.7% in the assay on SK-MEL-2 melanoma; 11.6% with TK-10 renal; 0.29% (active) in the assay on ACHN renal; 39.3% in the assay on A498 renal. Besides, the growth was 4.95% (active) in the assay with OVCAR-8 ovarian; 1.53% (active) with NCI/ADR-RES ovarian; 15.8% in the assay with T-47D breast; 18% with BT-549 breast; 36.4% in the assay with HCC-2998 colon.

In the case of `S=P(N1CCCCCC1)(N1CC1)N1CC1`, the growth in the assay on K-562 leukemia is 97%; in the assay with MALME-3M melanoma, 90.3%; with RXF 393 renal it was 124%; in the assay with SF-295 CNS, 117%; in the assay with UACC-257 melanoma, 106%; in the assay with HCT-15 colon it was 118%. Moreover, the growth in the assay on UACC-62 melanoma is 98.3%; with LOX IMVI melanoma it was 103%; in the assay on SK-MEL-2 melanoma it was 97.9%; in the assay on TK-10 renal, 98.5%; in the assay on ACHN renal, 104%; in the assay on A498 renal it was 107%. Also, the growth with HL-60(TB) leukemia is 84.3%; in the assay with MOLT-4 leukemia, 33.4%; in the assay on OVCAR-8 ovarian, 100%; in the assay with OVCAR-4 ovarian, 117%; in the assay with NCI/ADR-RES ovarian it was 104%; with T-47D breast, 94.5%. Further, the growth in the assay with BT-549 breast was 102%; with HCC-2998 colon it was 93.8%.

Source of the values: PubChem BioAssay (NCI).
